Measurements: PubChem BioAssay (NCI)
This is part of a sample that, as a whole, favours compounds with a hit. Of some 83,000 tested, about 20% had one in any assay.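 Treatment: one concentration, 48 hours, 96-well format. Scoring: percent growth, with anything below 10 considered active.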 Unmarked numbers belong to inactive results. Activity calls are given as the source filed them.

test system: HCT-116 colon; assay: NCI-60 one-dose screen, 48 h (100 = growth as untreated, 0 = no growth, -100 = all killed); settings: 10 µM unless noted

Question: For `CC1(C=O)NC(=O)NC1=O` (stereo not given), which growth is on record?
Answer: 90.5%

Question: How did the growth turn out when `COc1ccc(Nc2ncccc2NC(=O)c2cn(Cc3cccc(Oc4ccccc4)c3)nn2)cc1` was run?
Answer: 92.4%

Question: For `OCCNC(=S)Nc1ccc(-c2nc(N3C[C@H]4CC[C@@H](C3)O4)c3cccn3n2)cc1`, which growth is on record?
Answer: 22.6%

Question: For `O=C(c1ccccc1)C(c1ccccc1)N1CCOCC1` (stereo not given), which growth is on record?
Answer: 102%

Question: Which growth does the source give for `NN1C(=O)CSC1=S` here?
Answer: 96.8%

Question: With `CC12O[C@H](C[C@@H](OC(=O)CCC(=O)O)[C@H]1O)n1c3ccccc3c3c4c(c5c6ccccc6n2c5c31)C(=O)NC4=O` as the compound, how does the growth read?
Answer: 35.6%

Question: For `C=C1[C@@H](O)C[C@H]2C(C)(C)C[C@H](Cl)C[C@]2(C)[C@H]1C[C@H](O)[C@H]1CC(=O)NC1=O`, which growth is on record?
Answer: -28.8% (active)

Question: How did the growth turn out when `COC(=O)[C@H](Cc1ccccc1)NC(=O)[C@@H](OC)[C@@H]1Cc2cc3cc(OC4CC(OC5CC(O)C(O)C(C)O5)C(O)C(C)O4)c(C)c(O)c3c(O)c2C(=O)[C@H]1OC1CC(OC2CC(OC3CC(C)(O)C(O)C(C)O3)C(O)C(C)O2)C(O)C(C)O1` (stereo not given in full) was run?
Answer: 1.85% (active)

Question: For `CCOC(=O)C1=C(C)N=C2Sc3cccc(OC)c3N2[C@H]1c1ccccn1`, which growth is on record?
Answer: 94.9%

Question: `CNC(=O)c1cc(Oc2cccc3nc(Nc4ccc(Oc5ccccc5)cc4)ccc23)ccn1` was tested. Which growth did it give?
Answer: 48%

Question: For `COc1ccc(-c2nc(N)ncc2Oc2ccccc2OC)c(O)c1`, which growth is on record?
Answer: 15.9%

Question: With `CSc1nc2ncncc2[nH]1` as the compound, how does the growth read?
Answer: 84.8%

Question: How did the growth turn out when `Nc1c2c(c(O)c3c1=C(CO)C=N3)=NCCS2=O` (stereo not given) was run?
Answer: -49.3% (active)

Question: How did the growth turn out when `CC(C)=CCc1cc2c(cc1O)C1=C(C(=O)C3=C(NCCS3(=O)=O)C1=O)C(C=C(C)C)O2` (stereo not given) was run?
Answer: -21.2% (active)

Question: For `CC/C=C\C[C@H]1C/C=C2/C(=O)C=C[C@@H]2C/C=C\CCCC(=O)O1`, which growth is on record?
Answer: -67.5% (active)
